Measurements published in PubChem BioAssay AID1347414 (National Center for Advancing Translational Sciences (NCATS), 2020).
Records with an inconclusive call do not appear. Where a call stands in place of a potency, no number is given. The source made the active and inactive calls. The call rests on the fitted dose curve; in most records, active means well fitted inhibition curve with a large enough effect; inconclusive means small, poorly fitted or top-dose-only effect; inactive means no such curve, though single readings can be large or run the other way.

Test: qHTS to identify inhibitors of the type 1 interferon - major histocompatibility complex class I in skeletal muscle: Secondary screen by immunofluorescence; further: nearly all actives have a fitted effect of over 70% in size
Conditions: C25cl48 myoblasts, IFN-b induced HLA-ABC immunofluorescence, 24 h, Viability; series mostly up to 49.8 µM
How it was run: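 Immortalized human myoblasts C25cl48 were stimulated with 4.0 ng/ml IFN-beta and exposed to an 11-point 1:3 compound titration, top 50 uM, for 24 h at 37 C. They were then fixed and immunostained for HLA-ABC, and quantified by laser scanning cytometry.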
Potency means the concentration at half of the fitted maximal effect.

Row | SMILES | Potency
1 | CC(C)c1cc(CNc2nc(Nc3cc(C4CC4)[nH]n3)cc(N3CCN(C)CC3)n2)on1 | inactive
2 | Cc1cc(-n2c(=O)ccc3cnc4[nH]ccc4c32)ccc1F | inactive
3 | CC(C)(C)c1cnc(CSc2cnc(NC(=O)C3CCNCC3)s2)o1 | inactive
4 | CC1(C)CC(=O)c2c(C(F)(F)F)nn(-c3ccc(C(N)=O)c(NC4CCC(O)CC4)c3)c2C1 (configuration not stated) | inactive
5 | Cc1cc(O)c(-c2ccc([C@@H](C)CN(C)C)cc2)c2c1[nH]c(=O)c1sccc12 | inactive
6 | COc1ncc(Nc2ncc(C(C)N3CCN(S(C)(=O)=O)CC3)cc2-c2nc(C)nc(N)n2)cc1F (configuration not stated) | inactive
7 | NS(=O)(=O)OC[C@@H]1C[C@@H](n2ccc3c(N[C@H]4CCc5ccccc54)ncnc32)C[C@@H]1O | inactive
8 | NC(=O)Nc1sc(-c2ccc(F)cc2)cc1C(N)=O | inactive
9 | CC(C)(C)c1ccc(S(=O)(=O)/C=C/C#N)cc1 | 3.24 µM (active)
10 | O=C1Nc2ccccc2C1(c1ccc(O)cc1)c1ccc(O)cc1 | inactive
11 | C=CC(=O)N1CC/C(=C\c2ccc(F)c([N+](=O)[O-])c2)C(=O)/C(=C/c2ccc(F)c([N+](=O)[O-])c2)C1 | 0.408 µM (active)
12 | C[C@H](Nc1ncnc2nc[nH]c12)c1cc2cccc(Cl)c2c(=O)n1-c1ccccc1 | inactive
13 | CC1=C(CO)C(=O)O[C@@H]([C@@H](C)[C@H]2CC[C@H]3[C@@H]4C[C@H]5O[C@]56[C@@H](O)C=CC(=O)[C@]6(C)[C@H]4CC[C@]23C)C1 | 2.05 µM (active)
14 | O=C1NCCc2[nH]c(-c3ccncc3)cc21 | inactive
15 | COC1CC(C(=O)c2ccc3c(N)ncc(-c4ccc(-c5cnn(C)c5)cc4)c3n2)C1 (configuration not stated) | inactive
16 | CCCCc1nc2cc(/C=C/C(=O)NO)ccc2n1CCN(CC)CC | inactive
17 | COc1cc(Nc2ncc(F)c(Nc3ccc4c(n3)NC(=O)C(C)(C)O4)n2)cc(OC)c1OC | inactive
18 | CC(C)c1cc(C(=O)N2Cc3ccc(CN4CCN(C)CC4)cc3C2)c(O)cc1O | inactive
19 | CS[C@H]1SC[C@@H]2C(=O)N(C)[C@H](C(C)C)C(=O)OC[C@H](NC(=O)c3cnc4ccccc4n3)C(=O)N[C@H](C)C(=O)N(C)[C@H]1C(=O)N(C)[C@H](C(C)C)C(=O)OC[C@H](NC(=O)c1cnc3ccccc3n1)C(=O)N[C@H](C)C(=O)N2C | inactive

Row | SMILES | Potency
20 | CCCC(=O)O[C@]1(C(=O)CO)CC[C@H]2[C@@H]3CCC4=CC(=O)CC[C@]4(C)[C@H]3[C@@H](O)C[C@@]21C | inactive
21 | Fc1cccc(-n2cnc3c(NCc4nc5c(F)c(F)ccc5[nH]4)nc(N4CCOCC4)nc32)c1 | inactive
22 | CCOc1cc2ncc(C#N)c(Nc3ccc(F)c(Cl)c3)c2cc1NC(=O)/C=C/CN(C)C | 16.2 µM (active)
23 | Fc1ccc(CNc2ncnc3ccc(F)cc23)cc1 | inactive
24 | NC(=O)c1cnc2[nH]ccc2c1NC1C2CC3C[C@H]1CC(O)(C3)C2 (some centres not stated) | inactive
25 | CCCOc1ccc2nc(NC(=O)OC)[nH]c2c1 | inactive
26 | Cc1ccc(NC(=O)NCc2ccc3c(c2)CN(C2CCC(=O)NC2=O)C3=O)cc1Cl (configuration not stated) | inactive
27 | C1=C/COCc2cc(ccc2OCCN2CCCC2)Nc2nccc(n2)-c2cccc(c2)COC/1 | 11.5 µM (active)
28 | CCOC(=O)C1=C(C)NC2=C(C(=O)CC(C)(C)C2)C1c1ccc(-c2ccccc2)cc1 (configuration not stated) | inactive
29 | CC(C)c1c(-c2ccccc2)nc2c(C#N)c[nH]n2c1=O | inactive
30 | O=C(/C=C/c1ccc2ccc(C(F)(F)F)cc2n1)c1ccncc1 | 3.64 µM (active)
31 | CC(C)c1cc(-c2n[nH]c(=O)n2-c2ccc3c(ccn3C)c2)c(O)cc1O | inactive
32 | Cc1oncc1C(=O)Nc1ccc(C(F)(F)F)cc1 | inactive
33 | C=C1C(=O)O[C@@H]2[C@H]3O[C@]3(C)CC/C=C(\C)CC[C@@H]12 | 11.5 µM (active)
34 | COC(=O)C[C@](O)(CCCC(C)(C)O)C(=O)O[C@@H]1C(OC)=C[C@]23CCCN2CCc2cc4c(cc2[C@H]13)OCO4 | inactive
35 | Cc1ncc(-c2ccnc(Nc3ccc(S(C)(=O)=O)cc3)n2)n1C(C)C | inactive
36 | Nc1ccccc1NC(=O)c1ccc(CNc2nccc(-c3cccnc3)n2)cc1 | inactive
37 | CC(/C=C/C(=O)NO)=C\[C@@H](C)C(=O)c1ccc(N(C)C)cc1 | inactive
